# Test results reported in PubChem BioAssay (EPA / NIEHS).
# Records with an inconclusive call do not appear. Activity calls are given as the source filed them. How the source made its calls, unless noted: active means hit-call score of the fitted dose curve at least 0.9, where 1 is the maximum; inactive means score below 0.9.
# Experiments:
# [1] = CEETOX_H295R_11DCORT_noMTC: CeeTox H295R High-throughput Steroidogenesis Assay for 11-Deoxycortisol (11DCORT), maximum tolerated concentration (MTC) filtered results only (AID 2283911); settings: actives raise or lower the signal
# Method in brief: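 Steroidogenesis was stimulated in H295R cells with 10 uM forskolin for 48 h before a 48 h chemical exposure. Secreted 11-deoxycortisol was measured by tandem mass spectrometry and fitted bidirectionally against DMSO controls.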
# [2] = CEETOX_H295R_OHPREG_noMTC: CeeTox H295R High-throughput Steroidogenesis Assay for OH-Pregnenolone (OHPREG), maximum tolerated concentration (MTC) filtered results only (AID 2283912); settings: actives raise or lower the signal
# Method in brief: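 H295R cells prestimulated 48 h with 10 uM forskolin, then exposed 48 h to compound (0.1% DMSO). 17alpha-hydroxypregnenolone in medium measured by MTBE extraction and HPLC-MS/MS; bidirectional fit vs DMSO, concentrations not MTT/MTC-filtered.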
# [3] = CEETOX_H295R_OHPROG_noMTC: CeeTox H295R High-throughput Steroidogenesis Assay for OH-Progesterone (OHPROG), maximum tolerated concentration (MTC) filtered results only (AID 2283914); settings: actives raise or lower the signal
# Method in brief: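 H295R cells prestimulated 48 h with 10 uM forskolin, then exposed 48 h to chemical (0.1% DMSO final). 17alpha-hydroxyprogesterone in medium quantified by HPLC-MS/MS after MTBE extraction; bidirectional fitting versus DMSO, concentrations not MTC-filtered.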
# [4] = CEETOX_H295R_CORTISOL_noMTC: CeeTox H295R High-throughput Steroidogenesis Assay for Cortisol, maximum tolerated concentration (MTC) filtered results only (AID 2283916); settings: actives raise or lower the signal
# Method in brief: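 H295R human adrenal cells prestimulated 48 h with 10 uM forskolin, then exposed 48 h to chemical in 0.1% DMSO; cortisol in medium quantified by HPLC-MS/MS; bidirectional fit vs DMSO baseline, concentrations not MTT-filtered for MTC.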
# [5] = CEETOX_H295R_CORTIC_noMTC: CeeTox H295R High-throughput Steroidogenesis Assay for Corticosterone (CORTIC), maximum tolerated concentration (MTC) filtered results only (AID 2283917); settings: actives raise or lower the signal
# Method in brief: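 H295R adrenal cells pre-stimulated 48 h with 10 uM forskolin, then exposed 48 h to chemical in 0.1% DMSO; corticosterone in medium quantified by HPLC-MS/MS, fitted bidirectionally versus DMSO without MTT-based concentration filtering.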
# [6] = CEETOX_H295R_DOC_noMTC: CeeTox H295R High-throughput Steroidogenesis Assay for DOC, maximum tolerated concentration (MTC) filtered results only (AID 2283918); settings: actives raise or lower the signal
# Method in brief: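 H295R cells prestimulated 48 h with 10 uM forskolin, then exposed 48 h to chemical in 0.1% DMSO. 11-Deoxycorticosterone in medium measured by MTBE extraction and HPLC-MS/MS; bidirectional fit vs DMSO, no MTC filter.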
# [7] = CEETOX_H295R_ESTRADIOL_noMTC: CeeTox H295R High-throughput Steroidogenesis Assay for Estradiol, maximum tolerated concentration (MTC) filtered results only (AID 2283919); settings: actives raise or lower the signal
# Method in brief: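 H295R human adrenal cells pre-stimulated 48 h with 10 uM forskolin, then exposed 48 h to chemical (0.1% DMSO final). Estradiol in medium measured by HPLC-MS/MS after MTBE extraction and dansyl derivatization; bidirectional fit versus DMSO, concentrations not MTT-filtered.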
# [8] = CEETOX_H295R_PROG_noMTC: CeeTox H295R High-throughput Steroidogenesis Assay for Progesterone (PROG), maximum tolerated concentration (MTC) filtered results only (AID 2283920); settings: actives raise or lower the signal
# Method in brief: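 H295R cells, prestimulated 48 h with 10 uM forskolin, exposed 48 h to chemical in 0.1% DMSO. Medium progesterone quantified by MTBE extraction and HPLC-MS/MS; bidirectional fit versus DMSO, concentrations not MTT-filtered.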
# [9] = CEETOX_H295R_ESTRONE_noMTC: CeeTox H295R High-throughput Steroidogenesis Assay for Estrone, maximum tolerated concentration (MTC) filtered results only (AID 2283921); settings: actives raise or lower the signal
# Method in brief: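 H295R cells prestimulated 48 h with 10 uM forskolin, then exposed 48 h to chemical in 0.1% DMSO; medium estrone measured by HPLC-MS/MS after MTBE extraction and dansyl derivatization, fitted bidirectionally versus DMSO without MTT-based MTC filtering.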
# [10] = TOX21_PR_LUC_Followup_Antagonist_viability: Viability Assessment in the Tox21 HEK293 Progesterone Receptor (PR) Antagonism Luciferase Follow-Up Assay (AID 2283940; active means hit-call score of the fitted dose curve at least 0.9, where 1 is the maximum)
# Method in brief: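 HEK293-PR-A-luc cells kept in charcoal-stripped FBS medium were plated 5 h before compound addition, then exposed 16 h at 37C; viability read as cellular ATP by luciferase luminescence, loss of signal indicating cytotoxicity.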
# [11] = biological target: Thyroid hormone receptor alpha (Rattus norvegicus) + Thyroid hormone receptor beta (Rattus norvegicus) (UniProt P18113+P63059); experiment: TOX21_TR_LUC_GH3_Antagonist_Followup: Tox21 GH3 Thyroid Hormone Receptor Antagonism Luciferase Follow-Up Assay (AID 2283942; active means hit-call score of the fitted dose curve at least 0.9, where 1 is the maximum)
# Method in brief: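 Antagonist mode: GH3 cells seeded 1,500/well, compounds at 15 concentrations (92 uM to 5nM final) plus T3 at 1.0 nM final, 24 h at 37C. Luciferase read with ONE-Glo after 30 min at room temperature.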
# THRA (gene 7067) = THRA (gene 7067) (UniProt P10827); experiment: TOX21_TRA_COA_Antagonist_Followup_ratio: Tox21 Thyroid Hormone Receptor alpha Antagonism through Coactivator Recruitment Follow-Up Assay, Ratio (AID 2283953; active means hit-call score of the fitted dose curve at least 0.9, where 1 is the maximum)
# Method in brief: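 520:495 nm emission ratio (excitation 340 nm) reports fluorescein-SRC-2 peptide recruitment to GST-TRα LBD by TR-FRET with Tb anti-GST antibody. Values were normalized to DMSO (0%) and T3 control wells (100%); loss of signal indicated antagonism.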
# THRB (gene 7068) = THRB (gene 7068) (UniProt P10828); experiment: TOX21_TRB_BLA_Antagonist_Followup_ratio: Tox21 Thyroid Hormone Receptor beta Antagonism Beta-lactamase (BLA) Follow-Up Assay, Ratio (AID 2283958; active means hit-call score of the fitted dose curve at least 0.9, where 1 is the maximum)
# Method in brief: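 HEK293T cells with a GAL4-TRb LBD fusion and UAS-bla reporter, 3,000 cells/well in phenol red-free DMEM with 2% charcoal-stripped FBS. Exposed 18 h at 37C to 11 concentrations in triplicate; CCF4 460:530 nm ratio after 2 h, DMSO-referenced.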
# THRB (gene 7068), sequence (P10828 whole entry, looked up, the tested form may be a part): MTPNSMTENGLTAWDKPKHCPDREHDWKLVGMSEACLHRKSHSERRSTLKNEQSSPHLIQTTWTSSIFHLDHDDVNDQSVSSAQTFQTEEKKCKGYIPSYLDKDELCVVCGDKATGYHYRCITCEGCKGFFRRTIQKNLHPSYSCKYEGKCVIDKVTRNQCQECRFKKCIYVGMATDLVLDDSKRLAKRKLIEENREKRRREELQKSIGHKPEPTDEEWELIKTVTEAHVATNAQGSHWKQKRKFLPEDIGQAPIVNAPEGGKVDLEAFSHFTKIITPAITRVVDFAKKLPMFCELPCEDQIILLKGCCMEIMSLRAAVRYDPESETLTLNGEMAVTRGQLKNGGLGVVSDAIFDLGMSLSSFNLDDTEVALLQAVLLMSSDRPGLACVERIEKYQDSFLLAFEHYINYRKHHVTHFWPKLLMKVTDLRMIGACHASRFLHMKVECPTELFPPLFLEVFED
# THRA (gene 7067), sequence (P10827 whole entry, looked up, the tested form may be a part): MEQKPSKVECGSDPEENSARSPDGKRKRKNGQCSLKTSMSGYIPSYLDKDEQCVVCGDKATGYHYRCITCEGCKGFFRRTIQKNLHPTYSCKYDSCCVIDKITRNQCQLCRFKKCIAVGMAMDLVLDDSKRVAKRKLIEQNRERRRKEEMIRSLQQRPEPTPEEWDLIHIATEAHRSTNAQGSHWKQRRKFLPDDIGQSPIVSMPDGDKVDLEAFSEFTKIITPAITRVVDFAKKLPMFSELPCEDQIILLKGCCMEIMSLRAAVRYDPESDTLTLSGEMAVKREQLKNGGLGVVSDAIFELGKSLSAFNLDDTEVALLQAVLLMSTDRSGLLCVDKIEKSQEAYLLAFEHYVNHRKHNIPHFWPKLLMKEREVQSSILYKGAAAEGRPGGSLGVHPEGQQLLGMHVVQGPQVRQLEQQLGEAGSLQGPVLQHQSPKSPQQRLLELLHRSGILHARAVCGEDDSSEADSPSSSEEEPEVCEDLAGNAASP
compound,measurement,setting,value
O=C(Nc1ccccc1)Nc1cnns1,AC50,[1],35.2 µM (active)
same,AC50,[2],14.3 µM (active)
same,AC50,[3],37.8 µM (active)
same,AC50,[4],41.7 µM (active)
same,AC50,[5],31.8 µM (active)
same,AC50,[6],25.4 µM (active)
same,outcome,[7],inactive
same,AC50,[8],34.7 µM (active)
same,outcome,[9],inactive
CCS(=O)(=O)c1cccnc1S(=O)(=O)NC(=O)Nc1nc(OC)cc(OC)n1,outcome,[1],inactive
same,outcome,[2],inactive
same,outcome,[3],inactive
same,outcome,[4],inactive
same,outcome,[5],inactive
same,AC50,[6],7.07 µM (active)
same,AC50,[8],16.7 µM (active)
CCCN(CCOc1c(Cl)cc(Cl)cc1Cl)C(=O)n1ccnc1,outcome,[10],inactive
COP(=S)(OC)Oc1ccc([N+](=O)[O-])cc1,outcome,[10],inactive
CC1(c2ccc(Oc3ccccc3)cc2)OC(=O)N(Nc2ccccc2)C1=O (stereo unspecified),AC50,[11],25.7 µM (active)
same,outcome,THRA (gene 7067),inactive
same,outcome,THRB (gene 7068),inactive
